Bioassay records deposited in PubChem by National Center for Advancing Translational Sciences (NCATS).
IL1B secr inh – qHTS for Inhibitors of Inflammasome Signaling: IL-1-beta AlphaLISA Primary Screen | THP-1 LPS/ATP IL-1B secretion, AlphaLISA, 16 h; stronger effect = lower value | activity change, % at 57.5 µM | actives 4.7% (n = 360,000); in the data active = activity change below about -50%; inconclusive = mostly about -30% to -49%; note: % is set by controls: 0 for no effect and ±100 for the full control effect
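THP-1 cells pretreated 1 hr with compounds (up to 57.5 uM final), then stimulated with LPS (250 ng/mL final) plus ATP (1.25 mM final); secreted IL-1B measured by AlphaLISA after 16 hr, decreased signal indicating inhibition.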
Gal4-VP16 FLuc – VP16 counterscreen qHTS for inhibitors of ROR gamma transcriptional activity. Potency, µM (doses to about 53.6 µM), inactives show at the top dose activity, negative = inhibition, hits mostly inhibitors. Drosophila S2 Gal4-VP16 UAS-luciferase, luminescence, 20 h. actives 3.5% (n = 310,000);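 note: Gal4-VP16 expression switched on by copper sulfate through the metallothionein promoter; potency is the fitted concentration of half-maximal effect; % is set by controls: 0 for no effect and ±100 for the full control effect; nearly all actives have a fitted effect of over 50% in size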
MCF10A rerep – A quantitative high throughput screen for small molecules that induce DNA re-replication in MCF 10a normal breast cells; MCF 10A DNA re-replication, Hoechst nuclear intensity, 48 h; actives 2.9% (n = 350,000); Potency, µM (highest dose often 46.1 µM), inactives show top-dose activity, positive = re-replication, actives largely listed as activators; AID 624296, 2012; note: potency is the fitted concentration of half-maximal effect; % of control where 0% means no effect; nearly all actives have a fitted effect of over 50% in size
SW480 rereplic – A quantitative high throughput screen for small molecules that induce DNA re-replication in SW480 colon adenocarcinoma cells; actives 1.8% (n = 340,000); SW480 DNA re-replication, Hoechst DNA content imaging, 48 h; AID 624297, 2012; Potency, µM (highest dose often 46.1 µM), without a hit: at the highest dose re-replication activation, actives largely listed as activators; note: potency is the fitted concentration of half-maximal effect; % of control where 0% means no effect; nearly all actives have a fitted effect of over 55% in size
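Image-based DNA-content assay: after two days of treatment, nuclei were labelled with the DNA dye Hoechst and imaged, and hits were compounds raising the count of nuclei showing high fluorescence intensity.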
RORg inh – qHTS for inhibitors of ROR gamma transcriptional activity; Nuclear receptor ROR-gamma (Mus musculus), P51450; Drosophila S2 Gal4-RORgamma UAS-luciferase reporter, 20 h; Potency, µM (top dose mostly 53.6 µM), for inactives: at the top dose activity change, negative = inhibition, most hits filed as inhibitors; actives 5.4% (n = 310,000); AID 2551, 2010; note: potency is the fitted concentration of half-maximal effect; % is set by controls: 0 for no effect and ±100 for the full control effect; nearly all actives have a fitted effect of over 60% in size
Target sequence (P51450 whole entry, looked up, the tested form may be a part): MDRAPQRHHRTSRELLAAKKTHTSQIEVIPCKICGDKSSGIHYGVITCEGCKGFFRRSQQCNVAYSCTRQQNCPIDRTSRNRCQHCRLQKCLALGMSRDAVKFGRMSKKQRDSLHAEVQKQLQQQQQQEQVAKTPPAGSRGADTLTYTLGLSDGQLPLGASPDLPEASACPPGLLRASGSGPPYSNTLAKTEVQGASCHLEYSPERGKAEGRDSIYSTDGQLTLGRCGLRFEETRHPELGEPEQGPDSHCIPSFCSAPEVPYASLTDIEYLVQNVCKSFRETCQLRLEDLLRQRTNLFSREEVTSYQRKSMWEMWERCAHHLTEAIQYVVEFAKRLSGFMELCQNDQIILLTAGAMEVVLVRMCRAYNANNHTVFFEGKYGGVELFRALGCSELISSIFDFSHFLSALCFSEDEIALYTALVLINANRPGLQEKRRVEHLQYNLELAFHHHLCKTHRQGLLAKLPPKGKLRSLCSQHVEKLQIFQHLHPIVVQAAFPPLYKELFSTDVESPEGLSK
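Stably transfected Drosophila Schneider cells are the test system, with ROR gamma fused to Gal4 and luciferase under UAS control; luminescence is read after 20 hr of 700 uM copper sulfate induction at ambient temperature.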
* = called active by the depositor; ? = inconclusive; . = no result given; ! = not confirmed by another sample; [ ] = dose if it differs, or a comment. In the library only some 11% were active in any assay of this set; here they are far more common. Unless noted, calls come from the whole dose curve; as a rule, active = well fitted curve in the direction sought with a large enough effect; inconclusive = small, poorly fitted or top-dose-only effect, or another doubt; inactive = no such curve, though single readings can be large; an effect the other way counts as inactive or inconclusive.

SMILES	IL1B secr inh	Gal4-VP16 FLuc	MCF10A rerep	SW480 rereplic	RORg inh
C1=C(c2c[nH]c3ccccc23)CCN(Cc2ccccc2)C1	0	2%	16µM*	13µM*	17%
c1ccc2c(c1)OC[C@@H](C1=NCCN1)O2	.	2%	.	.	22µM*!
NC(Cc1ccc(Oc2cc(I)c(O)c(I)c2)c(I)c1)C(=O)O (centres undefined)	.	-16%	7%	4%	9%
CC12CC[C@H]3[C@@H](CCC4(O)C[C@H](O)CCC34/C=N/NC(=O)c3ccc(O)cc3)C1(O)CCC2C1=CC(=O)OC1 (some centres undefined)	9	10µM*	0%	-9%	8.9µM*
O=C(Nc1nnc(SCc2ccccc2Cl)s1)C1COc2ccccc2O1 (centres undefined)	-27	2%	?	-7%	?
COc1ccc(C(=O)C2CCCN(Cc3cnc(C)s3)C2)c(OC)c1 (centres undefined)	-64*	-21%	3%	47%	27%
Cc1sc2ncnc(N3CCC(C(=O)Nc4ccc(C#N)c(Cl)c4)CC3)c2c1C	12	.	13µM*	0%	.
O=C1NC(=O)N(CCc2ccc(F)cc2)C(=O)/C1=C/c1ccco1	-53*	2%	?	4%	7%
O=C(c1ccco1)N1CCN(C(=O)c2ccc(COc3ccc(Cl)cc3Cl)o2)CC1	-2	.	21µM*	-2%	.
Cc1ccc(S(=O)(=O)N2CCC(=O)N(CCOC(=O)Nc3cccc(Cl)c3)CC2)cc1	-12	5%	-1%	-2%	?
CC(=O)OC(C)(C)/C=C/C(=O)C(C)(O)C1C(O)CC2(C)C3CC=C4C(CC(O)C(=O)C4(C)C)C3(C)C(=O)CC12C (centres undefined)	-99*	.	?	0.012µM*	.
ClC=C(Cl)Cl	.	9%	-1%	-1%	-25%
CC(=O)NNc1ccccc1	.	-6%	.	.	-12%
O=[N+]([O-])c1cccc2ccccc12	.	-4%	.	.	3%
O=c1c2ccccc2nc(/C=C/c2ccc(O)cc2)n1-c1cccc(O)c1	24	3%	23µM*	?	-22%
O=C1C=CC(=O)C2C1C1(Cl)C(Cl)=C(Cl)C2(Cl)C1(Cl)Cl (centres undefined)	-103*	.	?	5%	.
C=CCc1c(C)nc(C)nc1N/N=C/c1ccc(N(C)C)cc1	20	?	0%	29%	4.5µM*
CCN1CC2(OC(=O)c3ccccc3NC(C)=O)CCC(OC)[C@]34C1[C@H](CC23)[C@@]1(O)C[C@H](OC)[C@H]2CC4C1(O)[C@H]2OC (some centres undefined)	.	0%	.	.	11%
C[C@@H]1CO1	.	-14%	.	.	2%
CC(=O)OC(C)(C)/C=C/C(=O)[C@](C)(O)[C@H]1[C@H](O)C[C@@]2(C)[C@@H]3CC=C4[C@H](C[C@H](O)C(=O)C4(C)C)[C@]3(C)C(=O)C[C@]12C	-112*	?	?	?	?
CCCCc1ccc2[nH]cc(CCN)c2c1	-89*	0%	-2%	-4%	27%
CCC(C)C1NC(=O)C(NC(=O)C(CC(C)C)N(C)C(=O)C2CCCN2C(=O)C(C)O)C(C)OC(=O)C(Cc2ccc(OC)cc2)N(C)C(=O)C2CCCN2C(=O)C(CC(C)C)NC(=O)[C@H](C)C(=O)[C@H](C(C)C)OC(=O)CC1O (some centres undefined)	-100*	.	?	?	.
O=C(Nc1ccccc1C(=O)N/N=C/c1ccco1)c1ccccc1Cl	14	?	6%	-6%	3.5µM*
COP(=O)(OC)c1nc(-c2cccc3ccccc23)oc1N1CCCCC1	-1	-9%	21µM*	?	-12%
C=C(C=O)CC1CC(O)[C@]2(C)OC3CC4OC5C[C@]6(C)O[C@]7(C)CCC8OC9C[C@]%10(C)OC%11C(C)=CC(=O)OC%11CC%10OC9C[C@@H](C)C8OC7CC6O[C@]5(C)CC5OC5C4OC3CC2O1 (some centres undefined)	-104*	-2%	4.6µM*	5.8µM*	-27%
SMILES	IL1B secr inh	Gal4-VP16 FLuc	MCF10A rerep	SW480 rereplic	RORg inh
O=C1C(=Cc2ccccc2)N2CCC1CC2	-25	.	5%	-10%	.
CCCc1cc2c(n1Cc1ccco1)C(C)C1CN(C(=O)c3ccccc3)C(C)(C(=O)OC)C21 (centres undefined)	.	4%	.	.	19%
COC(COC(N)=O)C1=C(N2CC2)C(=O)C(C)=C(N2CC2)C1=O (centres undefined)	-113*	.	?	?	.
NC(=O)c1ccsc1NC(=O)COC(=O)Cc1ccccc1	19	.	4%	-11%	.
CN1CC[C@@]2(CCCN(C(=O)Oc3ccccc3)C2)C1	.	6%	.	.	-5%
C[C@H](N)[C@@H](O)c1ccccc1	.	-1%[17 µM]	-6%[20.6 µM]	-6%[20.6 µM]	0%[2.98 µM]
O=C(Nc1cccc(OC(=O)N2CCOCC2)c1)N1CCOCC1	32	7%	2%	-11%	33%
Cc1cc(C(=O)C[N+]23CCN(CC2)CC3)c(C)n1-c1ccc(Br)cc1	-26	0%	-17%	30%	14%
CCOC(=O)C1CCN(/C=C2/C(=O)NC(=O)N(c3ccc(OCC)cc3)C2=O)CC1	10	-4%	5.8µM*	1%	-7%
O=C(Nc1ccccc1)Oc1ccccc1	-8	14%	-6%	-5%	11%
S=c1nc(-c2ccccc2)n(-c2ccccc2)[nH]1	0	?	0%	-1%	10µM*
Cc1cccc(N=C2c3cc([N+](=O)[O-])ccc3-c3c2cc([N+](=O)[O-])cc3[N+](=O)[O-])c1	-96*	.	18µM*	18µM*	.
CCOc1c(Cl)cc(CNCCc2c[nH]c3ccccc23)cc1OC	-87*	?	18µM*	?	?
c1cnc(N2CCC3(CCNCC3)CC2)nc1	.	-4%	.	.	-18%
Cc1cccc(C)c1-n1nnnc1C(CCc1ccccc1)N1CCC(n2c(=O)[nH]c3ccccc32)CC1 (centres undefined)	3	.	.	.	.
O=c1[nH]c2sccc2c2ccccc12	.	-2%	.	.	3%
C=C1C(O)(c2ccccc2)C2CC[N+]1(C)CC2 (centres undefined)	12	4%	?	1.2µM*	11%
COC(=O)[C@H]1[C@@H](c2ccccc2)[C@@]2(c3ccccc3)Oc3ccccc3[C@@]1(O)[C@@H]2O	.	1%[10 µM]	.	.	-13%[10 µM]
CC(=O)OC1C(=O)OCC23CCC4(C)OC4C2OC2CC(OC(=O)C=CC=CC(=O)OCCC1C)C3(C)C21CO1 (centres undefined)	-101*	.	12%	?	.
O=C(N/N=C/c1c(O)n(Cc2ccccc2)c(=O)[nH]c1=O)c1ccccc1O	32	?	?	9%	11µM*
Cc1ccc2[nH]c3c(c2c1)CN(C(=O)CN1C[C@H]2C[C@@H](C1)c1cccc(=O)n1C2)CC3	19	5%	-58%	4.1µM*	15%
CC(=O)OC(C)(C)/C=C/C(=O)C(C)(O)C1[C@H](O)C[C@@]2(C)C3CC=C4C(CC[C@@H](O)C4(C)C)[C@]3(CO)C(=O)C[C@]12C (some centres undefined)	-98*	-15%	?	?	?
COC1=C(C)C(=O)C2=C(C1=O)C(CO)N1C(C#N)C3CC4C(C1C2N1CCOC41)N3C (centres undefined)	-103*	.	-2%	?	.
